PubChem BioAssay (Tox21)
Records with an inconclusive call do not appear. Active and inactive are the calls of the source. Unless noted, calls follow the shape of the dose curve; as a rule, active = well fitted cell-killing curve with a large enough effect in the repeat runs; inconclusive = weak or mixed curves, or effect the other way; inactive = flat fitted curve, though single readings scatter.

tested on: not listed separately; test: qHTS assay to identify small molecule agonists of the TGF-beta/Smad signaling pathway - cell viability counter screen (AID 1346829); conditions: SBE-bla HEK293T viability, CellTiter-Glo luminescence, 5 h; series mostly up to 76.8 µM; also: top concentration of the series differs between compounds; nearly all actives have a fitted effect of over 45% in size
Procedure, shortened: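 In parallel with the Smad reporter read, viability of HEK 293T cells stably carrying SBE-bla is quantified by ATP luminescence following 5 hr compound treatment.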

Row | SMILES | outcome
1 | CCC(C)n1c(=O)[nH]c(C)c(Br)c1=O (centres undefined) | inactive
2 | CN1CCC(O)(c2ccc(F)cc2)C(C(=O)c2ccc(F)cc2)C1 (centres undefined) | inactive
3 | CC(=O)[C@H]1CC[C@H]2[C@@H]3CC[C@H]4C[C@H](O)CC[C@]4(C)[C@H]3C(=O)C[C@]12C | inactive
4 | O=C(O)c1cccc(Cl)c1 | inactive
5 | O=NN1CCN(N=O)CC1 | inactive
6 | Nc1ccccc1Cl | inactive
7 | CC1CCCCC1NC(=O)Nc1ccccc1 (centres undefined) | inactive
8 | CC(C)NCC(O)c1ccc(N)c(C#N)c1 (centres undefined) | inactive
9 | CCOP(=O)(OCC)OP(=O)(OCC)OCC | inactive
10 | COC(=O)c1c(C(F)F)nc(C(F)(F)F)c(C2=NCCS2)c1CC(C)C | inactive
11 | C[N+](C)=CCl | inactive
12 | CC(=O)Nc1cc([As](=O)(O)O)ccc1O | inactive
13 | CCOP(=S)(OCC)SCSP(=S)(OCC)OCC | inactive
14 | C[C@]12CC[C@H]3[C@@H](CCC4=CC(=O)CC[C@@]43C)[C@@H]1CC[C@@H]2C(=O)O | inactive
15 | CCC(=O)c1ccccc1 | inactive
16 | C[C@@H]1CN(C2CCC(C#N)(c3ccc(F)cc3)CC2)CC[C@]1(C(=O)O)c1ccccc1 (some centres undefined) | inactive
17 | N#CCCC#N | inactive
18 | CSc1ccc(C(=O)C(C)(C)N2CCOCC2)cc1 | inactive
19 | c1ccc(N2CCNCC2)cc1 | inactive

Row | SMILES | outcome
20 | CC(C)(C)OC(=O)c1ncn2c1[C@@H]1CCCN1C(=O)c1c(Br)cccc1-2 | inactive
21 | CC(N)=S | inactive
22 | Clc1cccc(N2CCNCC2)c1 | inactive
23 | CCCCOC(=O)c1ccccc1N | inactive
24 | COc1cc(C[C@@H](C)N)c(OC)cc1C | inactive
25 | CNC(=O)Oc1ccccc1C1OCCO1 | inactive
26 | CCOC(=O)NC(=S)Nc1ccccc1NC(=S)NC(=O)OCC | inactive
27 | ClCC(Cl)(Cl)Cl | inactive
28 | O=C(Cc1ccccc1)OCc1ccccc1 | inactive
29 | CCCSC(=O)Cl | inactive
30 | Cc1cc(C)c(C(=O)P(=O)(C(=O)c2c(C)cc(C)cc2C)c2ccccc2)c(C)c1 | inactive
31 | C#C[C@]1(O)C=C[C@H]2[C@@H]3CCC4=CC(=O)CC[C@@H]4[C@H]3CC[C@@]21CC | inactive
32 | CCCCC(=O)Cl | inactive
33 | O=c1oc2ccccc2c(O)c1C1CCCc2ccccc21 (centres undefined) | inactive
34 | CCCCc1c(C)nc(NCC)[nH]c1=O | inactive
35 | OC(Cn1cncn1)(c1ccc(F)cc1)c1ccccc1F (centres undefined) | inactive
36 | CC(CC(C#N)(c1ccccc1)c1ccccc1)N(C)C (centres undefined) | inactive
37 | CNCC(=O)c1ccc(O)c(O)c1 | inactive
38 | CCN(Cc1ccc(Cl)nc1)/C(=C/[N+](=O)[O-])NC | inactive

tested on: not listed separately; test: qHTS assay to identify small molecule agonists of the TGF-beta/Smad signaling pathway (AID 1346859; active = well fitted activation curve with a large enough effect in the signal ratio in the repeat runs, not every such curve was filed as active; the % refers to the signal ratio); conditions: SBE-bla HEK293T, TGF-beta/Smad beta-lactamase reporter, 5 h; series mostly up to 76.8 µM
Procedure, shortened: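 Stable Smad binding element-beta-lactamase HEK 293T cells; 5 hr compound exposure at 37 C under 5% CO2; 2 hr room-temperature substrate step; fluorescence excited at 405 nm, collected at 460 nm and 530 nm.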

Row | SMILES | outcome
39 | CCC(C)n1c(=O)[nH]c(C)c(Br)c1=O (centres undefined) | inactive
40 | CN1CCC(O)(c2ccc(F)cc2)C(C(=O)c2ccc(F)cc2)C1 (centres undefined) | inactive
41 | CC(=O)[C@H]1CC[C@H]2[C@@H]3CC[C@H]4C[C@H](O)CC[C@]4(C)[C@H]3C(=O)C[C@]12C | inactive
42 | O=C(O)c1cccc(Cl)c1 | inactive
43 | O=NN1CCN(N=O)CC1 | inactive
44 | Nc1ccccc1Cl | inactive
45 | CC1CCCCC1NC(=O)Nc1ccccc1 (centres undefined) | inactive
46 | CC(C)NCC(O)c1ccc(N)c(C#N)c1 (centres undefined) | inactive
47 | CCOP(=O)(OCC)OP(=O)(OCC)OCC | inactive
48 | COC(=O)c1c(C(F)F)nc(C(F)(F)F)c(C2=NCCS2)c1CC(C)C | inactive
49 | C[N+](C)=CCl | inactive
50 | CC(=O)Nc1cc([As](=O)(O)O)ccc1O | inactive
51 | CCOP(=S)(OCC)SCSP(=S)(OCC)OCC | inactive
52 | CCC(=O)c1ccccc1 | inactive
53 | N#CCCC#N | inactive
54 | CSc1ccc(C(=O)C(C)(C)N2CCOCC2)cc1 | inactive
55 | CC(N)=S | inactive
56 | CCCCOC(=O)c1ccccc1N | inactive
57 | COc1cc(C[C@@H](C)N)c(OC)cc1C | inactive
58 | CCOC(=O)NC(=S)Nc1ccccc1NC(=S)NC(=O)OCC | inactive
59 | O=C(Cc1ccccc1)OCc1ccccc1 | inactive
60 | CCCSC(=O)Cl | inactive
61 | Cc1cc(C)c(C(=O)P(=O)(C(=O)c2c(C)cc(C)cc2C)c2ccccc2)c(C)c1 | inactive
62 | C#C[C@]1(O)C=C[C@H]2[C@@H]3CCC4=CC(=O)CC[C@@H]4[C@H]3CC[C@@]21CC | inactive
63 | CCCCC(=O)Cl | inactive
64 | CCCCc1c(C)nc(NCC)[nH]c1=O | inactive
65 | OC(Cn1cncn1)(c1ccc(F)cc1)c1ccccc1F (centres undefined) | inactive
66 | CC(CC(C#N)(c1ccccc1)c1ccccc1)N(C)C (centres undefined) | inactive
67 | CCN(Cc1ccc(Cl)nc1)/C(=C/[N+](=O)[O-])NC | inactive

biological target: Thyrotropin-releasing hormone receptor (Homo sapiens) (UniProt P34981); test: qHTS assay to identify small molecule antagonists of the thyrotropin-releasing hormone receptor (TRHR) signaling pathway (AID 1346877; active = well fitted inhibition curve with a large enough effect in the repeat runs, not every such curve was filed as active); conditions: TRHR-HEK293, TRH-induced calcium fluorescence, antagonist mode; series mostly up to 51.3 µM
Procedure, shortened: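 Antagonist mode: after a 5 min room-temperature compound exposure, cells were stimulated with 1 nM (final) TRH. Dye-loaded TRHR-HEK293 cells were used, and calcium-dependent fluorescence was followed for 3 min, with 15-point titrations run in triplicate.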

Chain of Thyrotropin-releasing hormone receptor (Homo sapiens) (P34981 whole entry, looked up): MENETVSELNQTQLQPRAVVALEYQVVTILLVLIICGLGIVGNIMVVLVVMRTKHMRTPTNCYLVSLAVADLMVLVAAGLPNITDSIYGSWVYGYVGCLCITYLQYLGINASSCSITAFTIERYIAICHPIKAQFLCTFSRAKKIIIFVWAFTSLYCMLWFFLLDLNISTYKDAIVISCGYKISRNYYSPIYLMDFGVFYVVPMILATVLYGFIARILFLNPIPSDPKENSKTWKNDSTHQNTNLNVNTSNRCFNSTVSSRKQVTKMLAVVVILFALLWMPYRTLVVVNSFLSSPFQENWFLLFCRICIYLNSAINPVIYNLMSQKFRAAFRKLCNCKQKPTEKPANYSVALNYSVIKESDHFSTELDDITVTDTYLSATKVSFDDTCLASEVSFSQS

Row | SMILES | outcome
68 | CCC(C)n1c(=O)[nH]c(C)c(Br)c1=O (centres undefined) | inactive
69 | CN1CCC(O)(c2ccc(F)cc2)C(C(=O)c2ccc(F)cc2)C1 (centres undefined) | inactive
70 | CC(=O)[C@H]1CC[C@H]2[C@@H]3CC[C@H]4C[C@H](O)CC[C@]4(C)[C@H]3C(=O)C[C@]12C | inactive
71 | O=C(O)c1cccc(Cl)c1 | inactive
72 | O=NN1CCN(N=O)CC1 | inactive
73 | CC1CCCCC1NC(=O)Nc1ccccc1 (centres undefined) | inactive
74 | CCOP(=O)(OCC)OP(=O)(OCC)OCC | inactive
75 | COC(=O)c1c(C(F)F)nc(C(F)(F)F)c(C2=NCCS2)c1CC(C)C | inactive
76 | C[N+](C)=CCl | inactive
77 | CC(=O)Nc1cc([As](=O)(O)O)ccc1O | inactive
78 | CCOP(=S)(OCC)SCSP(=S)(OCC)OCC | inactive
79 | CCC(=O)c1ccccc1 | inactive
80 | N#CCCC#N | inactive
81 | CSc1ccc(C(=O)C(C)(C)N2CCOCC2)cc1 | inactive
82 | CC(C)(C)OC(=O)c1ncn2c1[C@@H]1CCCN1C(=O)c1c(Br)cccc1-2 | inactive
83 | CC(N)=S | inactive
84 | CCCCOC(=O)c1ccccc1N | inactive
85 | COc1cc(C[C@@H](C)N)c(OC)cc1C | inactive
86 | CNC(=O)Oc1ccccc1C1OCCO1 | inactive
87 | Cc1cc(C)c(C(=O)P(=O)(C(=O)c2c(C)cc(C)cc2C)c2ccccc2)c(C)c1 | inactive
88 | C#C[C@]1(O)C=C[C@H]2[C@@H]3CCC4=CC(=O)CC[C@@H]4[C@H]3CC[C@@]21CC | inactive
89 | O=c1oc2ccccc2c(O)c1C1CCCc2ccccc21 (centres undefined) | inactive
90 | CCCCc1c(C)nc(NCC)[nH]c1=O | inactive
91 | OC(Cn1cncn1)(c1ccc(F)cc1)c1ccccc1F (centres undefined) | inactive
92 | CC(CC(C#N)(c1ccccc1)c1ccccc1)N(C)C (centres undefined) | inactive
93 | CNCC(=O)c1ccc(O)c(O)c1 | inactive
94 | CCN(Cc1ccc(Cl)nc1)/C(=C/[N+](=O)[O-])NC | inactive
